# Many of the other results were omitted from the sample, so the strongest signals are more common in it than they were.
# B1: MGL1 (Mus musculus), P49300 (protein)
# chain: MIYENLQNSRIEEKTQEPGKAPSQSFLWRILSWTHLLLFSLGLSLLLLVVVSVIGSQNSQLRRDLGTLRATLDNTTSKIKAEFQSLDSRADSFEKGISSLKVDVEDHRQELQAGRDLSQKVTSLESTVEKREQALKTDLSDLTDHVQQLRKDLKALTCQLANLKNNGSEVACCPLHWTEHEGSCYWFSESEKSWPEADKYCRLENSHLVVVNSLEEQNFLQNRLANVVSWIGLTDQNGPWRWVDGTDFEKGFKNWAPLQPDNWFGHGLGGGEDCAHITTGGPWNDDVCQRTFRWICEMKLAKES
# How the values were obtained:
# Assay in all cases: glycan array binding signal (z-score within array); higher = stronger binding
# Details in all cases: glycan notation: IUPAC condensed, linker removed
# [1] = target: Fuc(a1-2)Gal(b1-4)GlcNAc(b1-2)Man
# Summary of the method: (§1)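 The Consortium for Functional Glycomics database supplied 3228 glycan arrays, of which those lacking an available protein sequence were dropped. The binding signal, a within-array Z-score, was averaged across arrays of the same protein sequence and across linkers. Negative scores can be read as non-binding.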
# [2] = target: Fuc(a1-2)Gal(b1-4)[Fuc(a1-3)]GlcNAc(b1-2)[Fuc(a1-2)Gal(b1-4)[Fuc(a1-3)]GlcNAc(b1-4)]Man(a1-3)[Fuc(a1-2)Gal(b1-4)[Fuc(a1-3)]GlcNAc(b1-2)Man(a1-6)]Man(b1-4)GlcNAc(b1-4)GlcNAc
# Summary of the method: as §1
# [3] = target: Fuc(a1-2)Gal6S(b1-4)Glc6S
# Summary of the method: as §1
# [4] = target: Fuc(a1-2)[Gal(a1-3)]Gal(b1-3)GalNAc
# Summary of the method: as §1
# [5] = target: Fuc(a1-2)[Gal(a1-3)]Gal(b1-4)GlcNAc(b1-2)Man(a1-3)[Fuc(a1-2)[Gal(a1-3)]Gal(b1-4)GlcNAc(b1-2)Man(a1-6)]Man(b1-4)GlcNAc(b1-4)[Fuc(a1-6)]GlcNAc
# Summary of the method: as §1
# [6] = target: Fuc(a1-2)[Gal(a1-4)]Gal(b1-4)GlcNAc
# Summary of the method: as §1
# [7] = target: Fuc(a1-2)[GalNAc(a1-3)]Gal(b1-4)GlcNAc(b1-6)GalNAc
# Summary of the method: as §1
# [8] = target: Fuc(a1-3)[Gal(b1-4)]GlcNAc
# Summary of the method: as §1
# [9] = target: Fuc(a1-3)[Gal(b1-4)]GlcNAc(b1-3)Gal(b1-4)[Fuc(a1-3)]GlcNAc
# Summary of the method: as §1
# [10] = target: Fuc(a1-3)[Gal(b1-4)]GlcNAc(b1-3)Gal(b1-4)[Fuc(a1-3)]GlcNAc(b1-3)Gal(b1-4)[Fuc(a1-3)]GlcNAc
# Summary of the method: as §1
# [11] = target: Fuc(a1-3)[Gal(b1-4)]GlcNAc(b1-4)Gal(b1-4)[Fuc(a1-3)]GlcNAc(b1-4)Gal(b1-4)[Fuc(a1-3)]GlcNAc
# Summary of the method: as §1
# Fuc(a1-4)GlcNAc = target: Fuc(a1-4)GlcNAc
# Summary of the method: as §1
# [12] = target: Gal(a1-3)Gal(b1-3)[Fuc(a1-4)]GlcNAc(b1-2)Man(a1-3)[Gal(a1-3)Gal(b1-3)[Fuc(a1-4)]GlcNAc(b1-2)Man(a1-6)]Man(b1-4)GlcNAc(b1-4)GlcNAc
# Summary of the method: as §1
# [13] = target: Gal(a1-3)[Gal(a1-4)]Gal(b1-4)GlcNAc
# Summary of the method: as §1
# [14] = target: Gal(a1-4)Gal(b1-3)GlcNAc(b1-2)Man(a1-3)[Gal(a1-4)Gal(b1-3)GlcNAc(b1-2)Man(a1-6)]Man(b1-4)GlcNAc(b1-4)GlcNAc
# Summary of the method: as §1
# Gal(b1-3)Gal = target: Gal(b1-3)Gal
# Summary of the method: as §1
# Gal(b1-3)GalNAc = target: Gal(b1-3)GalNAc
# Summary of the method: as §1
# [15] = target: Gal(b1-3)[Neu5Ac(a2-6)]GalNAc
# Summary of the method: as §1
# [16] = target: Gal(b1-3)[Neu5Ac(a2-6)]GlcNAc(b1-4)Gal(b1-4)Glc
# Summary of the method: as §1
# [17] = target: Gal(b1-4)GlcNAc(b1-2)Man(a1-3)[Gal(b1-4)GlcNAc(b1-2)Man(a1-6)][Gal(b1-4)GlcNAc(b1-4)]Man(b1-4)GlcNAc(b1-4)[Fuc(a1-6)]GlcNAc
# Summary of the method: as §1
# [18] = target: Gal(b1-4)GlcNAc(b1-2)Man(a1-3)[Man(a1-6)]Man(b1-4)GlcNAc(b1-4)GlcNAc
# Summary of the method: as §1
# [19] = target: Gal(b1-4)GlcNAc(b1-3)Gal(b1-4)GlcNAc(b1-2)Man(a1-3)[Gal(b1-4)GlcNAc(b1-3)Gal(b1-4)GlcNAc(b1-2)Man(a1-6)]Man(b1-4)GlcNAc(b1-4)GlcNAc
# Summary of the method: as §1
binder,measurement,setting,value
B1,glycan array binding signal (z-score),[1],0.007
same,glycan array binding signal (z-score),[2],0.824
same,glycan array binding signal (z-score),[3],0.081
same,glycan array binding signal (z-score),[4],-0.265
same,glycan array binding signal (z-score),[5],-1.16
same,glycan array binding signal (z-score),[6],1.45
same,glycan array binding signal (z-score),[7],0.044
same,glycan array binding signal (z-score),[8],5.46
same,glycan array binding signal (z-score),[9],3.95
same,glycan array binding signal (z-score),[10],5.1
same,glycan array binding signal (z-score),[11],9.12
same,glycan array binding signal (z-score),Fuc(a1-4)GlcNAc,0.064
same,glycan array binding signal (z-score),[12],-0.177
same,glycan array binding signal (z-score),[13],1.06
same,glycan array binding signal (z-score),[14],2.41
same,glycan array binding signal (z-score),Gal(b1-3)Gal,-0.039
same,glycan array binding signal (z-score),Gal(b1-3)GalNAc,-0.112
same,glycan array binding signal (z-score),[15],-0.361
same,glycan array binding signal (z-score),[16],0.273
same,glycan array binding signal (z-score),[17],3.48
same,glycan array binding signal (z-score),[18],0.201
same,glycan array binding signal (z-score),[19],2.62

# From the supplement of paper PMC8728848
